Measurements reported in the supplement of paper PMC12067093, “Discovery and optimisation of a covalent ligand for TRIM25 and its application to targeted protein ubiquitination” (Chemical Science, 2025).
Targets with the largest changes are over-represented here; the source holds about 21,000 in all.

compound: CC1Cc2ccccc2N1C(=O)C1CCCN(C1)C(=O)CCl (mixture of isomers) [TRIM25 ligand 11 (diastereomer mixture)]; experiment: probe-labelled cysteine peptide fold change vs DMSO (competition) (log2 fold change); higher = less target engagement (more negative = stronger competition); conditions: 50 µM; THP-1; incubation time: 4 h
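Further: competitive chemoproteomic profiling in live THP-1 cells with an iodoacetamide desthiobiotin (IA-DTB) probe, comparing probe-labelled peptide intensities in compound-treated cells against DMSO-treated controls.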

Target	probe-labelled cysteine peptide fold change
EXOC5_O00471_194_YHDLECQLIQEFTSAQR (UniProt O00471)	0.157
FBN2_P35556_941_CELDTACPR (UniProt P35556)	0.26
FHL2_Q14192_275_GFLTERDDILCPDCGK (UniProt Q14192)	-0.0756
ELP5_Q8TE02_151_LPCTTLCQVLHAVSHQDSCPGDSSSVGK (UniProt Q8TE02)	0.114
EPHX2_P34913_232_VTGIQLLNTPAPLPTSCNPSDMSHGYVTVKPR (UniProt P34913)	-0.204
EHHADH_Q08426_227+233_QHPGCLAQEACVR (UniProt Q08426)	0.0162
ENOSF1_Q7L5Y1_67_GTEVVVCAVNALAHHVLNK (UniProt Q7L5Y1)	0.0621
EDC4_Q6P2E9_838_ETCSTLAESPR (UniProt Q6P2E9)	-0.146
EIPR1_Q53HC9_95_VLTCAAVWR (UniProt Q53HC9)	0.137
F2_P00734_407_WVLTAAHCLLYPPWDK (UniProt P00734)	0.154
EXOSC8_Q96B26_60_LGNTTVICGVK (UniProt Q96B26)	0.0231
FGD3_Q5JSP0_284_QEVCGNLTLQHHMLEPVQR (UniProt Q5JSP0)	-0.0514
ECM1_Q16610_269_FSCFQEEAPQPHYQLR (UniProt Q16610)	0.858
ELP3_Q9H9T3_456_CSEETFR (UniProt Q9H9T3)	0.202
EIF3M_Q7L2H7_52_GAEISEENSEGGLHVDLAQIIEACDVCLKEDDK (UniProt Q7L2H7)	0.134
FLNB_O75369_991_KVVPCLVTPVTGR (UniProt O75369)	-0.0535
EIF1_P41567_94_NICQFLVEIGLAKDDQLK (UniProt P41567)	-0.0838
EEF1A1_P68104_411_FLKSGDAAIVDMVPGKPMCVESFSDYPPLGR (UniProt P68104)	1.14
EIF1B_O60739_69_FACNGTVIEHPEYGEVIQLQGDQRK<|>EIF1_P41567_69_FACNGTVIEHPEYGEVIQLQGDQRK (UniProt P41567+O60739)	-0.022

Target	probe-labelled cysteine peptide fold change
FASN_P49327_2369_AKLTPGCEAEAETEAICFFVQQFTDMEHNR (UniProt P49327)	-0.005
FAM111B_Q6SJ93_212_LCIYALK (UniProt Q6SJ93)	-0.0141
FTH1_P02794_91_KPDCDDWESGLNAMECALHLEK (UniProt P02794)	0.847
FUBP3_Q96I24_109_IQAESGCK (UniProt Q96I24)	0.192
EIF3K_Q9UBQ5_87_CMIDQAHQEERPIR (UniProt Q9UBQ5)	0.0963
FAM111B_Q6SJ93_351_NYYFCSLPR (UniProt Q6SJ93)	0.026
FECH_P22830_403_QLTLSCPLCVNPVCR (UniProt P22830)	0.0221
EFTUD2_Q15029_476_IEHTYTGGVDSDLGEAMSDCDPDGPLMCHTTK (UniProt Q15029)	-0.51
ETFDH_Q16134_387_LTFPGGLLIGCSPGFMNVPK (UniProt Q16134)	-0.698
FUBP3_Q96I24_366_CGLVIGK (UniProt Q96I24)	0.0606
FAR2_Q96K12_104+111_EDMQELLSCTNIIFHCAATVR (UniProt Q96K12)	0.0839
FNBP1_Q96RU3_511_RQSGLYDSQNPPTVNNCAQDR (UniProt Q96RU3)	-0.0608
FRRS1_Q6ZNA5_107_NAEDLNGPPIGSFTLIDSEVSQLLTCEDIQGSAVSHR (UniProt Q6ZNA5)	0.341
FAM98B_Q52LJ0_220_INDALSCEYECR (UniProt Q52LJ0)	0.0911
F2_P00734_564_RGDACEGDSGGPFVMK (UniProt P00734)	0.325
FAM241A_Q8N8J7_2_CSAGELLR (UniProt Q8N8J7)	0.559
EPRS_P07814_1301+1309_VACVQVVIIPCGITNALSEEDK (UniProt P07814)	-0.139
EIF3D_O15371_438_WTCCALLAGSEYLK (UniProt O15371)	0.0445
FH_P07954_434_LLGDASVSFTENCVVGIQANTER (UniProt P07954)	-0.961
